Source: PubChem BioAssay (PCMD)
This excerpt belongs to a sample that is enriched for hits.
FXIa single inh – blocks human coagulation factor XIa activity; purified human FXIa, fluorogenic AMC substrate cleavage; inhibition, % at 10 µM; 0.3% of 33,000 active; AID 687;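 active = inhibition above 40% in the primary screen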;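 note: 0% = enzyme without compound and 100% = blank wells lacking enzyme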
FXIIa single – inhibitors of human coagulation factor XIIa. purified human FXIIa, AMC substrate fluorescence, 2 h. inhibition, % at 10 µM. 0.2% of 33,000 active. AID 701; in the data active = inhibition above about 30%;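 note: 0% = enzyme with vehicle only and 100% = no enzyme blank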
Numbers without * were called inactive.

SMILES	FXIa single inh	FXIIa single
COc1ccc(CCC(C)NCCc2ccccc2)cc1 (centres undefined)	-9	10
c1ccc2cc3cc4ccccc4cc3cc2c1	5	-1
CNCCCc1ccccc1	41*	3
